SMILES strings stand for the structures.

These results are taken from the supplement of paper PMC11219838.

The assay relates to Caenorhabditis elegans L1 (N2). In words: survival and reproduction score of C. elegans L1 (0: 0-10 living worms, 1: 11-20, 2: 21-50, 3: >50, 4: overgrown) (score 0-4); higher = more worms, less nematicidal, active = 1 or less; extreme values may be limits of the assay. Particulars: 60 µM; 6 days; temperature: 20 °C. The procedure: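 DODA library (846 commercial 1,3,4- and 1,2,4-oxadiazole compounds plus commercial nematicide controls) screened at a single dose of 60 µM (0.6% DMSO) in 96-well plates, two biological replicates. Read-outs: C. elegans N2 L1 survival/reproduction score at day 6, 20 °C (0: 0-10 worms, 1: 11-20, 2: 21-50, 3: >50, 4: overgrown/starved). C. elegans daf-2 dauer, D. dipsaci and M. hapla J2 mobility at day 5, 20 °C, and P. penetrans mobility at day 5, 20 °C, each relative to DMSO controls. M. hapla egg hatching at day 12, 25 °C, relative to the mean of 8 DMSO wells on the same plate.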
`CCCC(=O)Nc1ccccc1-c1nc(-c2ccccn2)no1`: the “survival and reproduction score” value was 4 (inactive).
To `COc1ccc(-c2nnc(SCC(=O)c3ccc(C)o3)o2)cc1` belongs 2 (inactive).
As for `COc1cccc(-c2noc(CSc3ccccc3)n2)c1`, the “survival and reproduction score” value is 4 (inactive).
The figure for `Cc1cccc(OCc2nc(-c3ccc(Br)cc3)no2)c1` is 4 (inactive).
Take `Cc1ccc(OCc2nc(-c3ccncc3)no2)c(Br)c1`: the “survival and reproduction score” value was 3.5 (inactive).
Take `CCOc1cc(C#N)ccc1OCc1nc(-c2cccs2)no1`: the “survival and reproduction score” value was 4 (inactive).
As to `CCOc1ccccc1-c1nc(-c2ccc(Br)cc2)no1`, the “survival and reproduction score” value is 3 (inactive).
The figure for `CCOc1nc(-c2ccc(C)cc2)ccc1-c1noc(-c2cccnc2)n1` is 4 (inactive); for `Cc1ccc(OCc2nc(-c3ccc(Cl)cc3)no2)cc1` it is 4 (inactive).
To `COc1ccc(-c2noc(COc3ccc(Cl)cc3C)n2)cc1` belongs 4 (inactive); to `O=C(CSc1nnc(-c2cccc(Cl)c2)o1)N1CCCCC1`, 4 (inactive); to `O=C(CSc1nnc(-c2ccncc2)o1)Nc1ccccc1Cl`, 4 (inactive).
Turning to `Cc1ccc(OCc2nc(-c3ccccn3)no2)cc1C`, the “survival and reproduction score” value is 4 (inactive).
Regarding `Clc1cccc(-c2nc(-c3ccncc3)no2)c1`, the “survival and reproduction score” value was 0 (active).
In the case of `COc1ccccc1-c1nc(-c2ccccc2Cl)no1`, the “survival and reproduction score” value is 4 (inactive).
As for `COc1ccc(-c2noc(CSc3nc4cc(C)ccc4[nH]3)n2)cc1`, the “survival and reproduction score” value was 4 (inactive).
To `FC(F)(F)c1cccc(-c2noc(-c3cccs3)n2)c1` belongs 0 (active); to `CC(C)CCC(=O)Nc1ccccc1-c1nc(-c2ccncc2)no1`, 4 (inactive).
To `CC(Sc1nnc(-c2ccc(C(C)(C)C)cc2)o1)C(=O)Nc1nccs1` (stereo not given) belongs 4 (inactive); to `O=C(CSc1nnc(-c2ccccc2)o1)Nc1cc(C(F)(F)F)ccc1Cl`, 4 (inactive); to `CCOc1nc(-c2ccc(C)cc2)ccc1-c1noc(-c2ccco2)n1`, 4 (inactive).
Consider `COc1ccc(-c2noc(COc3ccccc3Cl)n2)cc1`, for which the “survival and reproduction score” value was 4 (inactive).
Turning to `CC(C)(C)c1ccc(OCc2nc(-c3ccncc3)no2)c(Br)c1`, the “survival and reproduction score” value was 4 (inactive).
On to `COc1ccc(Cl)cc1-c1noc(-c2ccc(Cl)cc2)n1`, for which the “survival and reproduction score” value was 4 (inactive).
To `COc1ccc(Cl)cc1NC(=O)CSc1nnc(-c2ccco2)o1` belongs 4 (inactive).
With `Brc1cccc(-c2nc(-c3ccncc3)no2)c1`, the “survival and reproduction score” value is 1 (active).
As for `Cc1csc(NC(=O)CSc2nnc(-c3ccccc3Cl)o2)n1`, the “survival and reproduction score” value is 4 (inactive).
The figure for `Cc1ccccc1OCc1nc(-c2cccc(NC(=O)c3ccco3)c2)no1` is 4 (inactive).
Regarding `Cc1cc(OCc2nc(-c3ccncc3)no2)c(C)c(C)c1Br`, the “survival and reproduction score” value is 4 (inactive).
The figure for `CCOc1ccc(NC(=O)CSc2nnc(-c3ccccc3Cl)o2)cc1` is 4 (inactive); for `COc1ccccc1OCc1nc(-c2ccc(Br)cc2)no1` it is 4 (inactive).
In the case of `Cc1cccc(-c2noc(COc3ccc(C)c(C)c3)n2)c1`, the “survival and reproduction score” value was 4 (inactive).
To `O=C(Nc1cccnc1)c1ccccc1-c1nc(-c2ccc(Cl)cc2)no1` belongs 4 (inactive); to `Ic1cccc(-c2nc(-c3cccnc3)no2)c1`, 4 (inactive); to `Cc1ccc(-c2nnc(SCc3ccccc3C)o2)cc1`, 4 (inactive).
To `Cc1cc(C)c(CSc2nnc(-c3ccccc3)o2)c(C)c1` belongs 4 (inactive); to `Brc1ccc(OCc2nc(-c3ccc4c(c3)OCO4)no2)cc1`, 4 (inactive).
With `N#Cc1ccccc1NC(=O)CSc1nnc(-c2ccccc2)o1`, the “survival and reproduction score” value was 4 (inactive).
The figure for `Fc1ccccc1-c1nc(-c2ccccc2)no1` is 0 (active); for `Fc1ccc(-c2noc(COc3cccc(Cl)c3)n2)cc1` it is 4 (inactive).
